Experimental data from PubChem BioAssay (NCATS).
Results filed as inconclusive are left out. A call without a number means that no potency is given here. The source made the active and inactive calls. Calls come from the whole dose curve; as a rule, active = well fitted inhibition curve with a large enough effect; inconclusive = small, poorly fitted or top-dose-only effect; inactive = flat fitted curve, though single readings scatter.

assay: qHTS for Inhibitors of Plasmodium falciparum (DD2) proliferation (AID 504314);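 note: parasite DNA measured by SYBR Green fluorescence after red cell lysis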; details: P. falciparum Dd2 in erythrocytes, SYBR Green growth, 72 h; series mostly up to 6.11 µM
How it was run: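 Normalization used 0.29 uM artemisinin as full inhibition and DMSO as baseline. Parasitized erythrocytes were exposed to compounds for 72 h (37C, 5% CO2), then lysed with saponin/Triton buffer containing SYBR Green I.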

| SMILES | Potency |
| --- | --- |
| CCN(CCNC(=O)[C@H]1C=C(OC)C(=O)C[C@H](c2ccccc2)[C@@H]1C)C(C)=O | inactive |
| CCCCCCCC1Cc2ccccc2C(C(C(=O)OC)C(=O)OC)N1C(=O)OC (stereo not given) | inactive |
| C=C(C)CCCN1C=C(C(=O)OCC)C(c2ccccc2)NC1=O (stereo not given) | inactive |
| C[C@@H]1C=CCCO[C@]12C(=O)N(Cc1ccccc1C(F)(F)F)c1cccc(Br)c12 | inactive |
| COCC=CC1=CC2=CC(=O)C(C)(OC(=O)c3cnc4ccccc4n3)C(=O)C2=CN1CC(C)C (stereo not given) | inactive |
| C=CCN1c2ccccc2[C@]23CCC(=O)N(CCc4ccccn4)C2=NC(C(=O)OC)=C(C(=O)OC)[C@H]13 | inactive |
| CC(C)OC(=O)[C@@H]1CC[C@H](C)[C@@H](CCC[C@@H]2CC=C[C@H](CC#N)O2)O1 | inactive |
| CC(C)=CCCC(C)=CCN1C(=O)[C@]2(OCCC=C[C@H]2C)c2ccccc21 | inactive |
| COC(=O)C1=C(C)N(Cc2ccccc2)C(=NCc2ccccc2)NC1c1ccccc1 (stereo not given) | inactive |
| COc1ccc2c(c1)[C@@H](NC(=O)C(F)(F)F)C1CCCCC21c1ccccc1 (stereo not given in full) | inactive |
| COC(=O)CC=C1c2ccccc2C[C@H](OC)[C@@H]1C | inactive |
| CC(Nc1oc(-c2ccccc2)nc1-c1ccccc1)c1ccccc1 (stereo not given) | inactive |
| CCOC(=O)CN1C(=O)NC(c2ccc(Br)cc2)C(C(C)=O)=C1C (stereo not given) | inactive |
| Cc1cc(C)c(-c2cc([C@H](C)ON=C[C@@H](C)[C@H](OCc3ccccc3)C(C)C)on2)c(C)c1 | inactive |
| COCOc1c2c(c(OCOC)c3c(OCOC)cccc13)C(=NNS(=O)(=O)c1ccc(C)cc1)C1=C2CCCC1 | inactive |
